# Assay outcomes: PubChem, National Center for Advancing Translational Sciences (NCATS)
# D2 PAM-1 = positively modulates the human D2 dopamine receptor allosterically | HEK293 T-REx D2, calcium flux, EC20 dopamine potentiation | potentiation, % at 10 µM | actives 0.34% (n = 340,000);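 active = potentiation over 3 SD above the plate norm, cut at about 30% in these data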; note: 0% is about no effect
# Target sequence (P14416 whole entry, looked up): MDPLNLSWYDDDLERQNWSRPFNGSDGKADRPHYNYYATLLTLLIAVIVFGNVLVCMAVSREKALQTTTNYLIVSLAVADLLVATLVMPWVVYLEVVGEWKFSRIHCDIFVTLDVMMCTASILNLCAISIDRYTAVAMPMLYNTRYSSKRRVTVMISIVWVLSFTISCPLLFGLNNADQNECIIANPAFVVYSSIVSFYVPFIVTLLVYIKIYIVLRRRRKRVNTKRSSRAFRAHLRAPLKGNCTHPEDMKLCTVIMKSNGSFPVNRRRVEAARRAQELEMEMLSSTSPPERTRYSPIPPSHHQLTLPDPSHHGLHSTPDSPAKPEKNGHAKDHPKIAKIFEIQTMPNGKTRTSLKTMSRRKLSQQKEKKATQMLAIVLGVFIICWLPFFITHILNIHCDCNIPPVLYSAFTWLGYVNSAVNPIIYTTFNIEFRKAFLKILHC
#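 Using a no-wash calcium dye in inducible, force-coupled HEK293 Trex cells expressing D2, we tracked fluorescence each second for 180 s after compound, then for 180 s after EC20 dopamine to detect augmented signalling.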
# D2 antagonist = antagonizes the human D2 dopamine receptor | P14416 | AID 485344 | inhibition, % at 10 µM | actives 2% (n = 340,000) | HEK293 TREx D2 cells, calcium flux, dopamine EC80; in the data active = inhibition above about 30%; inactive = below that, where a call was filed; note: 0% is about no effect
#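 Measurement of antagonist activity uses fluorescent calcium dye in inducible HEK293 T-REx D2 cells: 10 s baseline, compound addition with 180 s read, EC80 dopamine addition with a further 180 s read.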
# D2 ag-1 = activates the human D2 dopamine receptor. DiscoveRx PathHunter D2 beta-arrestin, luminescence, 90 min; 100% = 57 uM dopamine signal. activation, % (test concentration not listed). actives 0.084% (n = 360,000); in the data active = activation above about 40%; inconclusive = between about 15% and that limit
#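 Agonist mode: compounds alone added to overnight-plated D2 PathHunter cells for 90 min at 37 C, with 57 uM final dopamine (EC100) defining full response. Beta-arrestin recruitment detected by chemiluminescent reagent, read after 1 h at ambient temperature.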
# D2 ag-2 = D2 dopamine receptor (human) agonism. activation, % at 2 µM. actives 0.53% (n = 340,000). HEK293 T-REx D2 cells, calcium flux agonist mode. P14416. AID 485358;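 active = activation over 3 SD above normal in the single-dose calcium agonist read, cut at about 30% in these data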; note: 0% is about no effect
#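 HEK293 Trex D2 cells, tetracycline-induced, o/n 30 C 5% CO2; no-wash Ca dye, RT 30–90 min; 10-cycle baseline, 23 nl cpd added, kinetic Ca read 180 s; agonist hits = positive Ca response.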
# D2 PAM-2 = human D2 receptor positive allosteric modulation; potentiation, % (concentration not given with the values); actives 0.23% (n = 360,000); DiscoveRx D2 beta-arrestin cells, luminescence, 90 min; 100% = 57 uM dopamine signal; AID 624464; in the data active = potentiation above about 50%; inconclusive = mostly about 30% to 49%
#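 PathHunter beta-arrestin assay in DiscoveRx D2 cells. Compounds were added with an EC20 of dopamine (50 nM final) for 90 min at 37 deg C. Luminescence was read 1 h after detection reagent, with 57 uM dopamine as the EC100 control.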
# Starred values were filed as active, the others as inactive; ? = inconclusive; . = no result given. Only some compounds are listed: those with a hit (about 2.4% of all), similar ones and a draw of the others.
SMILES,D2 PAM-1,D2 antagonist,D2 ag-1,D2 ag-2,D2 PAM-2
Cc1nc(SCC(=O)Nc2ccc(F)cc2)c(C#N)c(C)c1CC(=O)c1ccc(Br)cc1,0.7,44.1*,-3.2,-0.5,-4.4
COc1ccccc1N1CCN(C2CCCN(C(=O)CCc3ccccn3)C2)CC1 (stereo unspecified),-11.5,12.7,-1.4,0.5,-40.6
c1ccc2c(c1)OC(CCCN1CCCCC1)c1ccccc1S2 (stereo unspecified),-27.7,87.0*,-4.8,1.1,-30.8
COC(=O)c1cc(NC(=O)CN(c2ccccc2OC)S(=O)(=O)c2ccccc2)ccc1Cl,-3.5,35.6*,-1.7,0.8,-7.1
N#CC1(NC(=O)CSc2nnc(Nc3ccccc3F)s2)CCCC1,0.2,-24.3,0.2,-1.7,1.5
c1ccc(CN2CCC(Nc3ncnc4sccc34)CC2)cc1,-19.0,77.5*,-3.9,0.9,-13.3
CNS(=O)(=O)c1ccc(C(C)(C)C)cc1,-23.8,64.7*,-2.3,1.1,-2.3
CC(=O)Nc1ccc(Oc2sc(C(=O)c3ccccc3)c(N)c2C#N)cc1,-5.0,31.5*,-3.0,0.2,-9.7
CCOC(=O)N1CCN(C(=O)COc2ccc(S(=O)(=O)Nc3ccc(OCC)cc3)cc2)CC1,11.0,3.8,1.2,-0.3,12.7
O=C(CSc1ncc2c(n1)-c1ccccc1N(Cc1ccc(Cl)cc1)S2(=O)=O)c1ccc(Cl)cc1,0.5,.,.,0.3,.
COc1ccc(NC(=O)C2CCCNC2)cc1OCC(C)C (stereo unspecified),4.5,-2.8,2.7,0.5,-2.4
COc1ccc(C(O)(CCC(C)C)C(CN2CCOCC2)c2ccc(Cl)cc2)cc1 (stereo unspecified),41.0*,0.3,-1.4,0.3,0.0
Cc1ccc(C)c(OCC(O)CN2CCN(CCN3C(=O)c4cccc5cccc(c45)C3=O)CC2)c1 (stereo unspecified),-24.4,-23.6,-2.3,-1.6,-34.9
Cc1ccc(Nc2nc3ccc(C)cc3nc2-n2nc(C)cc2C)c(C)c1,2.6,.,.,0.6,.
CC(Oc1ccc(F)cc1)C(=O)Nc1cc(S(=O)(=O)N2CCCCC2)ccc1N1CCOCC1 (stereo unspecified),2.0,37.3*,0.4,-0.3,3.2
C=C(C)[C@@H]1CC[C@]2(C(=O)O)CC[C@]3(C)[C@H](CC[C@@H]4[C@@]5(C)CC[C@H](O)C(C)(C)[C@@H]5CC[C@]43C)[C@@H]12,5.0,36.4*,0.6,0.3,3.3
CC(NC(=O)CN1CCN(c2ccc(Cl)cc2)CC1)c1ccccc1 (stereo unspecified),5.9,-6.8,-4.6,-0.1,-3.1
COc1ccc(CC(=O)Nc2cccc(-c3nnc(-c4ccc(C)cc4)o3)c2)cc1OC,5.5,-18.3,?,1.0,19.0
O=C(O)/C(=C\c1cccs1)Sc1nnc(-c2ccc(F)cc2)o1,0.8,35.0*,-2.1,1.1,-2.8
Cn1c(Cn2c(=O)sc3ccccc32)nnc1SCC(=O)NCc1ccco1,-9.8,12.2,-7.4,0.6,-0.7
CCOc1ccccc1OCCNC1CCCC1,-50.6,61.8*,-2.7,0.7,-17.3
CC1CCN(CCCNC(=O)CCc2nnc3n(CCc4ccccc4)c(=O)c4ccccc4n23)CC1,3.0,61.1*,-2.4,0.2,-18.5
Cc1oncc1C(=O)Nc1ccc(C(F)(F)F)cc1,3.6,35.6*,12.5,-1.9,-1.9
Cc1nn(CC(C)C)c(=S)[nH]c1=O,14.2,31.6*,-4.0,0.1,-14.9
COc1ccc(S(=O)(=O)NCCc2sc(-c3cccc(C)c3)nc2C)cc1,11.9,.,.,-0.1,.
SMILES,D2 PAM-1,D2 antagonist,D2 ag-1,D2 ag-2,D2 PAM-2
CC(C)(C)c1ccc(/C=C(\C#N)C(=O)NC2CC2)cc1,.,.,-6.1,.,-4.5
CCn1c(CNC(=O)C23CC4CC(CC(C4)C2)C3)nnc1SCC(=O)Nc1nnc(C)s1,43.4*,0.2,-1.2,0.2,1.5
Cc1ccc2c(c1)C(C)CC(C)(C)N2C(=O)CN1CCN(C)CC1 (stereo unspecified),-19.6,36.2*,-5.0,-1.0,-31.0
CCc1cccc(CC)c1NC(=O)CCCSc1nc2ccccc2s1,-2.3,30.3*,1.9,-1.4,15.0
CCC1Cc2[nH]c(=S)[nH]c(=O)c2C(c2ccc(F)cc2)O1 (stereo unspecified),.,.,-1.7,.,-5.9
O=CC1=C(N2CCOCC2)/C(=C\c2ccccc2)CC1,32.6*,6.5,-3.2,0.3,-2.6
CC(C)(C)OC(=O)NCCc1onc(-c2ccccc2F)c1C(=O)O,.,.,-4.0,.,-0.7
O=C(OCc1ccccc1)C1=[N+]([O-])OC(C(=O)OCc2ccccc2)C1c1c[nH]c2ccccc12 (stereo unspecified),1.7,-11.4,5.8,-0.7,62.8*
COc1ccc(OC)c(N(C(=O)c2snc(C(N)=O)c2N)C(C(=O)NCc2ccccc2)c2ccc(O)cc2)c1 (stereo unspecified),-2.7,43.4*,-0.4,1.4,1.2
CCN(C(=O)COC(=O)CCS(=O)(=O)c1ccc(C)cc1)C1CCS(=O)(=O)C1 (stereo unspecified),13.2,4.3,-4.3,0.6,-25.9
CCOC(=O)C1=C(C)NC(C)=C(C(=O)OCC)C1C(=O)OCC(=O)NCc1ccc(F)cc1,.,.,-2.4,.,-1.7
CCCC(=O)Nc1c(C(=O)N2CCN(c3ccccc3)CC2)oc2ccccc12,1.5,.,.,2.0,.
O=C(CN1CCN(c2ccccc2O)CC1)Nc1ccc2c(c1)CCC2,-23.2,66.8*,-0.1,-0.8,-16.1
O=C(OCC(=O)N1CCCCC1)c1c[nH]c2ccccc12,68.5*,-14.6,-1.2,0.6,8.8
CN1/C(=C\C=Nc2cc(S(=O)(=O)N3CCOCC3)ccc2N2CCOCC2)C(C)(C)c2ccccc21,-9.8,13.8,4.4,-0.2,-13.0
COc1ccc(CCN(Cc2cc3cccc(C)c3[nH]c2=O)C(=O)NC2CCCCC2)cc1OC,18.6,31.3*,0.5,0.2,-0.9
CC(Sc1nnc(-c2cccnc2)n1N)C(=O)N1CCOCC1 (stereo unspecified),-8.7,7.5,0.1,0.5,-8.1
O=C(NCC1CCCO1)c1cccc(S(=O)(=O)N2CCCCC2)c1 (stereo unspecified),3.7,30.9*,-1.0,0.4,7.7
CCSc1nc2ccccc2n1CC(=O)OC,-0.1,-5.8,-3.6,0.0,-5.6
COc1ccc2c(c1)C(=O)N(c1ccccc1)C(=O)C2,30.5*,13.4,-2.9,0.5,19.8
CCCCCCSc1ccc(-c2nc3ccc(C)cn3c2NCc2ccccc2)cc1OC,-4.6,1.7,-9.1,0.6,-7.2
O=C(N/C=C/n1cnc2cc(C(F)(F)F)ccc21)c1ccc(F)cc1,.,.,-1.0,.,-7.0
CCCn1cc(S(=O)(=O)c2ccc(CC)cc2)c(=O)c2ccccc21,-0.8,.,.,-0.7,.
O=C(c1ccc([N+](=O)[O-])cc1)N1CCC(n2nnc3cc(F)ccc32)CC1,33.1*,-4.0,-2.9,-0.4,0.0
O=C(CSC1=NCCN1)Nc1cccc(C(F)(F)F)c1,-21.2,75.4*,-2.1,0.9,-13.1
COc1ccc(OC)c(/C=N/N2CCN(c3ccc(Cl)cc3)CC2)c1,-3.2,-0.4,0.9,0.8,-12.6
O=[N+]([O-])c1ccccc1OCC(O)CN1CCN(CC(O)COc2ccccc2[N+](=O)[O-])CC1 (stereo unspecified),-22.3,92.4*,-1.9,1.5,-65.5
Brc1ccc(C2=Nc3cccc4cccc(c34)N2)o1,4.1,-9.7,?,1.1,84.0*
O=S(=O)(c1ccc(Cl)cc1)N(CCCN1CCOCC1)Cc1cccs1,-24.3,42.8*,2.7,-0.2,-18.5
O=C(CN1CCSC1=O)N1CCN(S(=O)(=O)c2ccccc2)CC1,-2.4,37.3*,-1.6,0.0,-4.2
